Experimental data from PubChem BioAssay (NCATS).
Records with an inconclusive call do not appear. Active and inactive are the calls of the source. Calls follow the shape of the dose curve; as a rule, active = well fitted cell-killing curve with a large enough effect; inconclusive = small, poorly fitted or top-dose-only effect, or effect the other way; inactive = no such curve, though single readings can be large or run the other way.

Key:
[1] = Quantitative High-Throughput drug screen in 47 multiple myeloma cell lines against the NCATS MIPE library collection: KMS34_JCRB cell viability assay (AID 1918985); also: nearly all actives have a fitted effect of over 40% in size; also: potency is read from the fitted curve at half-maximal effect
How it was run: (§1)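 ATP-based luminescence (CellTiter-Glo, 5 min RT incubation) quantified surviving cells following two days' treatment with MIPE 4.0 agents at 37 °C, 5% CO2.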

[2] = Quantitative High-Throughput drug screen in 47 multiple myeloma cell lines against the NCATS MIPE library collection: OCIMY5_PLB cell viability assay (AID 1918988); also: nearly all actives have a fitted effect of over 65% in size; also: potency is read from the fitted curve at half-maximal effect
How it was run: as §1

[3] = Quantitative High-Throughput drug screen in 47 multiple myeloma cell lines against the NCATS MIPE library collection: SKMM1_PLB cell viability assay (AID 1919863); conditions: SKMM1 myeloma viability, CellTiter-Glo ATP, 48 h; viability: active compounds read low; also: nearly all actives have a fitted effect of over 35% in size; also: potency is read from the fitted curve at half-maximal effect
How it was run: as §1

[4] = Quantitative High-Throughput drug screen in 47 multiple myeloma cell lines against the NCATS MIPE library collection: U266_ATCC cell viability assay (AID 1919864); also: potency is read from the fitted curve at half-maximal effect; nearly all actives have a fitted effect of over 35% in size
How it was run: as §1

[5] = Quantitative High-Throughput drug screen in 47 multiple myeloma cell lines against the NCATS MIPE library collection: XG6_PLB cell viability assay (AID 1919865); also: nearly all actives have a fitted effect of over 40% in size; also: potency is read from the fitted curve at half-maximal effect
How it was run: as §1

[6] = Quantitative High-Throughput drug screen in 47 multiple myeloma cell lines against the NCATS MIPE library collection: XG1_PLB cell viability assay (AID 1919866); also: nearly all actives have a fitted effect of over 35% in size; also: potency is read from the fitted curve at half-maximal effect
How it was run: as §1

[7] = Quantitative High-Throughput drug screen in 47 multiple myeloma cell lines against the NCATS MIPE library collection: L363_DSMZ cell viability assay (AID 1918984); also: nearly all actives have a fitted effect of over 40% in size
How it was run: as §1

[8] = Quantitative High-Throughput drug screen in 47 multiple myeloma cell lines against the NCATS MIPE library collection: OPM1_PLB cell viability assay (AID 1918989); also: nearly all actives have a fitted effect of over 40% in size; also: potency is read from the fitted curve at half-maximal effect
How it was run: as §1

[9] = Quantitative High-Throughput drug screen in 47 multiple myeloma cell lines against the NCATS MIPE library collection: OCIMY7_PLB cell viability assay (AID 1918987); conditions: OCI-MY7 myeloma viability, CellTiter-Glo ATP, 48 h; viability (% of DMSO): at 45.8 µM (top of the series); also: nearly all actives have a fitted effect of over 65% in size; also: potency is read from the fitted curve at half-maximal effect
How it was run: as §1

CO[C@H]1C=CC=C(C)C(=O)NC2=CC(=O)C(NCCN(C)C)=C(C[C@@H](C)C[C@H](OC)[C@@H](O)[C@@H](C)C=C(C)[C@@H]1OC(N)=O)C2=O
active: Potency [1] 0.0132 µM | Potency [2] 0.0118 µM | Potency [3] 0.372 µM | Potency [4] 0.0662 µM | Potency [5] 0.105 µM | Potency [6] 0.0372 µM

CC#CCn1c(N2CCC[C@@H](N)C2)nc2c1c(=O)n(Cc1nc(C)c3ccccc3n1)c(=O)n2C
active: Potency [1] 4.18 µM | Potency [2] 26.4 µM
inactive: Potency [5]

O=c1cc(-c2ccccc2)oc2cc(O)c(O)c(O)c12
inactive: Potency [7]
active: Potency [8] 11.8 µM | Potency [3] 18.7 µM

COc1ccc(-c2coc3cc(O)ccc3c2=O)cc1
inactive: Potency [1] | Potency [9] | Potency [8] | Potency [5] | Potency [6]

O=c1c(-c2ccc(O)cc2)coc2cc(O)ccc12
active: Potency [2] 14.8 µM
inactive: Potency [1] | Potency [9] | Potency [8] | Potency [5] | Potency [6]

CCOC1OC(=O)C[C@H]1NC(=O)[C@@H]1CCCN1C(=O)[C@@H](NC(=O)c1ccc(N)c(Cl)c1)C(C)(C)C (stereo not given in full)
active: viability (% of DMSO) [9] 164%
inactive: Potency [1] | Potency [2] | Potency [8] | viability [3] 129% | Potency [5] | Potency [6]

Cn1c(N2CCCCS2(=O)=O)nc(C(=O)NCc2ccc(F)cc2)c(O)c1=O
inactive: Potency [1] | Potency [8] | viability [3] 112% | Potency [5] | Potency [6]

COc1ccc(-c2coc3cc(O)cc(O)c3c2=O)cc1
inactive: Potency [1] | Potency [8] | Potency [6]

COc1ccc(Cc2ccc(NC(N)=O)cc2)cc1-c1cccc(Cl)c1
inactive: Potency [1] | Potency [8] | Potency [6]

O=c1c(O)c(-c2ccc(O)cc2)oc2cc(O)cc(O)c12
active: Potency [9] 14.8 µM | Potency [2] 26.4 µM | Potency [5] 14.8 µM | Potency [6] 16.6 µM
inactive: Potency [1]

CCOC(=O)O[C@]1(C(=O)OCCl)CC[C@@H]2[C@H]3CCC4=CC(=O)C=C[C@]4(C)[C@@H]3[C@@H](O)C[C@@]21C
inactive: Potency [7] | viability [3] 124% | Potency [5] | Potency [6]
